For twelve sequences, binding signal results are on record in paper PMC8384837, “Expanding the binding specificity for RNA recognition by a PUF domain”.

Where a chain is given by its changes, count along the chain named.

What all share (test): yeast three-hybrid, YBZ-1, SC-Leu-His + 0.5 mM 3-AT, 4 days
Holding throughout (settings): tags: N-Gal4 AD-HA kept; label: inside an RPR1-promoter hybrid RNA with tandem MS2 sites; ssRNA

One test has as its target PUM1 PUF domain R1-CRR (Homo sapiens, UniProt Q14671 828-1176, S863C;Q867R). In short, it runs like this:
(§1)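 Repeat regions from input (SC-Leu) and selection (SC-Leu-His + 0.5 mM 3-AT) plates were PCR-amplified and Illumina-sequenced after four days of growth. The cells were strain YBZ-1 with a LexA–MS2 coat fusion and a HIS3 reporter, co-expressing Pumilio-1 PUF domain libraries and matching RNA elements from a centromeric plasmid. The interaction score is the log change in variant frequency from input to selection, taken in log2 with a pseudocount of 1 for absent variants.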

The next test addresses PUM1 PUF domain R8-QWF (Homo sapiens, UniProt Q14671 828-1176, N1122Q;Y1123W;Q1126F). In short, it runs like this: as §1
The target in a further test is PUM1 PUF domain R8-KFM (Homo sapiens, UniProt Q14671 828-1176, N1122K;Y1123F;Q1126M). In short, it runs like this: as §1
The target in another test is PUM1 PUF domain R8-RFA (Homo sapiens, UniProt Q14671 828-1176, N1122R;Y1123F;Q1126A). In short, it runs like this:
as §1

For another test, the target named is PUM1 PUF domain R3-LSS (Homo sapiens, UniProt Q14671 828-1176, C935L;R936S;Q939S). In short, it runs like this:
as §1

For the next test, the target named is PUM1 PUF domain R3-TRV (Homo sapiens, UniProt Q14671 828-1176, C935T;Q939V). In short, it runs like this: as §1
A further test has as its target PUM1 PUF domain R3-QRI (Homo sapiens, UniProt Q14671 828-1176, C935Q;Q939I). In short, it runs like this: as §1
Another test has as its target PUM1 PUF domain R7-ISR (Homo sapiens, UniProt Q14671 828-1176, S1079I;N1080S;E1083R). In short, it runs like this: as §1
In the next test the target is PUM1 PUF domain R7-MSG (Homo sapiens, UniProt Q14671 828-1176, S1079M;N1080S;E1083G). In short, it runs like this: as §1
A further test concerns the target PUM1 PUF domain R1-NCS (Homo sapiens, UniProt Q14671 828-1176, S863N;R864C;Q867S). In short, it runs like this: as §1
The target in the next test is PUM1 PUF domain R5-KNS (Homo sapiens, UniProt Q14671 828-1176, C1007K;R1008N;Q1011S). In short, it runs like this:
as §1

A further test concerns the target PUM1 PUF domain R5-CRR (Homo sapiens, UniProt Q14671 828-1176, Q1011R). In short, it runs like this: as §1
The next test concerns the target PUM1 PUF domain R5-RSS (Homo sapiens, UniProt Q14671 828-1176, C1007R;R1008S;Q1011S). In short, it runs like this:
as §1

A further test concerns the target PUM1 PUF domain R5-RGN (Homo sapiens, UniProt Q14671 828-1176, C1007R;R1008G;Q1011N). In short, it runs like this: as §1
A further test concerns the target PUM1 PUF domain R4-TPA (Homo sapiens, UniProt Q14671 828-1176, N971T;H972P;Q975A). In short, it runs like this: as §1
For another test, the target named is PUM1 PUF domain R4-SQS (Homo sapiens, UniProt Q14671 828-1176, N971S;H972Q;Q975S). In short, it runs like this:
as §1

A further test has as its target PUM1 PUF domain R4-QPC (Homo sapiens, UniProt Q14671 828-1176, N971Q;H972P;Q975C). In short, it runs like this:
as §1

For the next test, the target named is T1, PUM1 PUF domain R6-FYK (Homo sapiens, UniProt Q14671 828-1176, N1043F;Q1047K).
T1 sequence: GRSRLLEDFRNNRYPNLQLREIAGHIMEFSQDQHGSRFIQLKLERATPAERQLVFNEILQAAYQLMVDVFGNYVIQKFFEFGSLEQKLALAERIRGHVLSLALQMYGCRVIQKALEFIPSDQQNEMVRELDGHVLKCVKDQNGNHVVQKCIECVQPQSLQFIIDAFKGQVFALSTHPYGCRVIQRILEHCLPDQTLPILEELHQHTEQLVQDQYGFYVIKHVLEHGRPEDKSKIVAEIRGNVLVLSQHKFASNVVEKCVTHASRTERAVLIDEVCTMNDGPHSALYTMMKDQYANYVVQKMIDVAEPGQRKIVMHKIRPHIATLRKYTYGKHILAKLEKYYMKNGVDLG
In short, it runs like this:
as §1

In the next test the target is PUM1 PUF domain R3-SRW (Homo sapiens, UniProt Q14671 828-1176, C935S;Q939W). In short, it runs like this: as §1
The target of another test is T2, PUM1 PUF domain R6-TRE (Homo sapiens, UniProt Q14671 828-1176, N1043T;Y1044R;Q1047E).
T2 sequence: T1 sequence with F216T, Y217R, K220E
In short, it runs like this: as §1

Chain of PUM1 PUF domain R4-TPA (Q14671 828-1176 N971T/H972P/Q975A): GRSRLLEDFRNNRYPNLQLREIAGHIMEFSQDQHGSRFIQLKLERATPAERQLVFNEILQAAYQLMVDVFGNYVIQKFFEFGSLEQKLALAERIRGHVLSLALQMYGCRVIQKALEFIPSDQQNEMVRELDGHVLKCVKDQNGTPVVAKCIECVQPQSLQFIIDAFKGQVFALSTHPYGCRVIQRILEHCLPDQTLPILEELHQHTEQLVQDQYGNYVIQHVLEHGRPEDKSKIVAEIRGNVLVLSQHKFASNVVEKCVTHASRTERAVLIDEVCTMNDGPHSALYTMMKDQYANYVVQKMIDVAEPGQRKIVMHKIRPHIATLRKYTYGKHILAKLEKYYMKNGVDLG

Regarding “GGCUAGAACUAGUGGAUCCCCCGGCGCCCGGCGGCUCGAGCCCGGGUAAGUGUAAAUCGUCUGCAUGCCGCCGGGCGCCAUGCCUGCAGGUCGACUCUAGAAAACAUG”, in the test with PUM1 PUF domain R1-CRR, the binding signal is 2.5 log2 enrichment (interaction score).

With “GGCUAGAACUAGUGGAUCCCCCGGCGCCCGGCGGCUCGAGCCCGGGUAAGCGUAAAUAGUCUGCAUGCCGCCGGGCGCCAUGCCUGCAGGUCGACUCUAGAAAACAUG”, the binding signal is 2.87 log2 enrichment (interaction score) in the test with PUM1 PUF domain R8-QWF, 2.54 log2 enrichment (interaction score) with PUM1 PUF domain R8-KFM and 5.73 log2 enrichment (interaction score) in the test with PUM1 PUF domain R8-RFA.

Consider “GGCUAGAACUAGUGGAUCCCCCGGCGCCCGGCGGCUCGAGCCCGGGUAAGUGUAAGUAGUCUGCAUGCCGCCGGGCGCCAUGCCUGCAGGUCGACUCUAGAAAACAUG”, for which the binding signal with PUM1 PUF domain R3-LSS was 5.06 log2 enrichment (interaction score); with PUM1 PUF domain R3-TRV, 1.18 log2 enrichment (interaction score); with PUM1 PUF domain R3-QRI, 3.99 log2 enrichment (interaction score).

Turning to “GGCUAGAACUAGUGGAUCCCCCGGCGCCCGGCGGCUCGAGCCCGGGUAAGUUUAAAUAGUCUGCAUGCCGCCGGGCGCCAUGCCUGCAGGUCGACUCUAGAAAACAUG”, the figures for the binding signal in the test with PUM1 PUF domain R7-ISR and with PUM1 PUF domain R7-MSG were 5.98 log2 enrichment (interaction score) and 3.37 log2 enrichment (interaction score), respectively.

Turning to “GGCUAGAACUAGUGGAUCCCCCGGCGCCCGGCGGCUCGAGCCCGGGUAAGUGUAAAUUGUCUGCAUGCCGCCGGGCGCCAUGCCUGCAGGUCGACUCUAGAAAACAUG”, the binding signal was 3.38 log2 enrichment (interaction score) in the test with PUM1 PUF domain R1-NCS and 0.67 log2 enrichment (interaction score) in the test with PUM1 PUF domain R1-CRR.

For the sequence “GGCUAGAACUAGUGGAUCCCCCGGCGCCCGGCGGCUCGAGCCCGGGUAAGUGUCAAUAGUCUGCAUGCCGCCGGGCGCCAUGCCUGCAGGUCGACUCUAGAAAACAUG”, the binding signal with PUM1 PUF domain R5-KNS is 4.54 log2 enrichment (interaction score); in the test with PUM1 PUF domain R5-CRR it was 4.63 log2 enrichment (interaction score); in the test with PUM1 PUF domain R5-RSS it was 2.89 log2 enrichment (interaction score).

As to “GGCUAGAACUAGUGGAUCCCCCGGCGCCCGGCGGCUCGAGCCCGGGUAAGUGUUAAUAGUCUGCAUGCCGCCGGGCGCCAUGCCUGCAGGUCGACUCUAGAAAACAUG”, the binding signal is 2.86 log2 enrichment (interaction score) with PUM1 PUF domain R5-RSS and 2.27 log2 enrichment (interaction score) with PUM1 PUF domain R5-RGN.

For “GGCUAGAACUAGUGGAUCCCCCGGCGCCCGGCGGCUCGAGCCCGGGUAAGUGUACAUAGUCUGCAUGCCGCCGGGCGCCAUGCCUGCAGGUCGACUCUAGAAAACAUG”, the binding signal with PUM1 PUF domain R4-TPA was 3.56 log2 enrichment (interaction score).

In the case of “GGCUAGAACUAGUGGAUCCCCCGGCGCCCGGCGGCUCGAGCCCGGGUAAGUGUAAUUAGUCUGCAUGCCGCCGGGCGCCAUGCCUGCAGGUCGACUCUAGAAAACAUG”, the binding signal is 3.25 log2 enrichment (interaction score) in the test with PUM1 PUF domain R3-LSS and 2.79 log2 enrichment (interaction score) with PUM1 PUF domain R3-TRV.

On to “GGCUAGAACUAGUGGAUCCCCCGGCGCCCGGCGGCUCGAGCCCGGGUAAGUGUAUAUAGUCUGCAUGCCGCCGGGCGCCAUGCCUGCAGGUCGACUCUAGAAAACAUG”, for which the binding signal is 4.12 log2 enrichment (interaction score) in the test with PUM1 PUF domain R4-TPA, 0.2 log2 enrichment (interaction score) in the test with PUM1 PUF domain R4-SQS and 2.52 log2 enrichment (interaction score) with PUM1 PUF domain R4-QPC.

Consider “GGCUAGAACUAGUGGAUCCCCCGGCGCCCGGCGGCUCGAGCCCGGGUAAGUGUAAAUAGUCUGCAUGCCGCCGGGCGCCAUGCCUGCAGGUCGACUCUAGAAAACAUG”, for which the binding signal in the test with PUM1 PUF domain R4-TPA is 3.35 log2 enrichment (interaction score); in the test with PUM1 PUF domain R4-SQS it was 2.72 log2 enrichment (interaction score); with PUM1 PUF domain R5-CRR, 2.75 log2 enrichment (interaction score); with PUM1 PUF domain R8-QWF, 2.1 log2 enrichment (interaction score); in the test with PUM1 PUF domain R8-KFM, 2.58 log2 enrichment (interaction score); with PUM1 PUF domain R4-QPC, 0.51 log2 enrichment (interaction score). For the same sequence, the binding signal with PUM1 PUF domain R3-TRV was 2.47 log2 enrichment (interaction score); in the test with PUM1 PUF domain R8-RFA, 5.72 log2 enrichment (interaction score); with PUM1 PUF domain R6-FYK, 5.82 log2 enrichment (interaction score); with PUM1 PUF domain R5-RGN, 0.69 log2 enrichment (interaction score); with PUM1 PUF domain R3-SRW it was 2.61 log2 enrichment (interaction score).

Consider “GGCUAGAACUAGUGGAUCCCCCGGCGCCCGGCGGCUCGAGCCCGGGUAAGUGGAAAUAGUCUGCAUGCCGCCGGGCGCCAUGCCUGCAGGUCGACUCUAGAAAACAUG”, for which the binding signal in the test with PUM1 PUF domain R6-TRE was 5.05 log2 enrichment (interaction score).
